Compound activity as filed in PubChem.
A selection: hits, their analogues and other compounds. The true share with any hit is near 4.1%.
hgDAF12 agonist = agonists of H. glycines DAF-12 nuclear receptor; HEK293 GAL4-hgDAF12 UAS-luciferase reporter, agonist luminescence; normalized to butyrate control; activation, % at 6.8 µM; hit rate 1.8% among 370,000;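 active = activation above a cutoff set at the mean of all screened compounds plus 3 SD, cut at about 10% in these data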
DAX1 inh-1 = blocks DAX1 repression of SF-1 activated StAR promoter; HEK293T StAR-luciferase reporter, SF-1/DAX-1 repression relief; inhibition, % at 6.8 µM; hit rate 1.1% among 370,000; AID 652010;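 active = inhibition above the mean over all tested compounds plus 3 SD, cut at about 3.6% in these data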;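 also: higher inhibition means more luminescence from relief of DAX-1 repression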
ssDAF12 agonist = activates DAF-12 receptor from parasite S. stercoralis. HEK293 ssDAF-12/GRIP1 lit1-tk-luc reporter, luminescence; % of 3 µM dafachronic acid response. AID 652126. hit rate 1% among 370,000. activation, % at 6.8 µM;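 active = activation above the mean over all tested compounds plus 3 SD, cut at about 0.9% in these data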
DAX1 inh-2 = NR0B1 (DAX1) inhibition; P51843; HEK293 Gal4-DAX1 luciferase reporter, luminescence; inhibition, % at 6.75 µM; hit rate 0.99% among 340,000;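 active = inhibition above the mean over all tested compounds plus 3 SD, cut at about 4.2% in these data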;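 also: inhibition shows as a rise in luminescence from relieved DAX1 repression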
Target sequence (P51843 207-470 limits assumed): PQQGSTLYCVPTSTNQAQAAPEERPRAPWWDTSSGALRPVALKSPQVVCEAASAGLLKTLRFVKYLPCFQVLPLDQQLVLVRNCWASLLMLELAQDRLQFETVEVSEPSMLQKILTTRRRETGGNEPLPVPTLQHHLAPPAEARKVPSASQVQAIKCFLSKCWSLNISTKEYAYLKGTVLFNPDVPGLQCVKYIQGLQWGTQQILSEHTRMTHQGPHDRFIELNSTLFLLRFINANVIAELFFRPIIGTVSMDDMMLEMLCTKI
hcDAF12 agonist = H. contortus DAF-12 activation, primary screen | hit rate 1.4% among 370,000 | HEK293 hcDAF-12 lit1-tk-luc reporter, luminescence; 0% DMSO, 100% Δ7-dafachronic acid | activation, % at 6.8 µM;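 active = activation above the mean of all tested compounds plus 3 SD, cut at about 5.5% in these data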
DAX1 conf = confirmation of human DAX1 (NR0B1) inhibitors; shares compounds with DAX1 inh-1; HEK293T StAR-promoter luciferase reporter, SF-1/DAX-1 repression; inhibition, % at 6.8 µM; hit rate 87% among 2,400;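 active = inhibition above the average of every tested compound plus 3 SD, cut at about 3.8% in these data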;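 also: active compounds raise luminescence by relieving repression of the StAR reporter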
Target sequence (P51843 whole entry, looked up): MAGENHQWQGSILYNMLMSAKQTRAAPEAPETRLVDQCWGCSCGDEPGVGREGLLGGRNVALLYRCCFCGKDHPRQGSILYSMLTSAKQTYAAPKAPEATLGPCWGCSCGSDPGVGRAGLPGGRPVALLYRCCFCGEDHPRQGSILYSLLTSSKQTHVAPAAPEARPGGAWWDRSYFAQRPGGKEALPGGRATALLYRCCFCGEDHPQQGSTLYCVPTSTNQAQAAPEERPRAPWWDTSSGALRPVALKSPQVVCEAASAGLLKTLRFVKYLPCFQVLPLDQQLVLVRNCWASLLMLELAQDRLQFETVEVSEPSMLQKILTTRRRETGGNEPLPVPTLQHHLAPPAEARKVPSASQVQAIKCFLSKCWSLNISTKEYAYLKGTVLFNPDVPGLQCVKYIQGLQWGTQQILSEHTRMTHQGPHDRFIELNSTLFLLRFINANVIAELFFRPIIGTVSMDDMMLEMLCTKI
SF1 mutant ctr = counter-screen for DAX1 inhibitors: nonselective inhibitors with SF-1 AF2 mutant. shares compounds with DAX1 inh-1. HEK293 StAR-luciferase, luminescence. inhibition, % at 6.8 µM. hit rate 78% among 2,400. AID 652136;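 active = inhibition above the mean of all tested compounds plus 3 SD, cut at about 3% in these data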
LXR ag = activates human LXR-beta, counter-screen for hcDAF-12 agonists; shares compounds with hcDAF12 agonist; HEK293 Gal4-LXR tk-luc reporter, luminescence, 24 h; normalized: DMSO 0%, positive control 100%; activation, % at 6.8 µM; 3,400 tested, under 10 active; AID 743027;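 active = mean percent activation of the reporter above a cutoff set as the average over tested compounds plus their standard deviation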
hcDAF12 conf = hcDAF-12 agonism, confirmation assay; shares compounds with hcDAF12 agonist; HEK293 hcDAF-12 lit1-tk-luc reporter, luminescence; % of Δ7-dafachronic acid response; activation, % at 6.8 µM; hit rate 61% among 3,400;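 active = mean activation across triplicate tests above the threshold derived from the earlier primary screen, cut at about 5.5% in these data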
hgDAF12 conf = confirmation of H. glycines DAF-12 agonists. hit rate 80% among 3,300. activation, % at 6.8 µM. AID 743050. HEK293 GAL4-hgDAF12 luciferase reporter, agonist mode; percent of butyrate response. shares compounds with hgDAF12 agonist;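 active = mean activation over triplicate wells above the hit cutoff derived from the earlier primary screen, cut at about 11% in these data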
LXRb DAF12 ctr = counter-screen for DAF-12 agonists: agonists of human LXR-beta. activation, % at 6.8 µM. 3,300 tested, under 10 active. shares compounds with hgDAF12 agonist. HEK293 Gal4-LXR luciferase reporter, 24 h;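 active = mean activation of the triplicate above a set limit carried over from the primary screen, none filed active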
Large screens that a line does not name were inactive (follow-up assays come after a bar, where shown).

Cc1ccc(N(Cc2cc(=O)[nH]c3ccccc23)C(=O)C(C)C)cc1	none
C[C@H](O)[C@@H]1CN2CCc3ccc(-c4ccc5c(c4)OCO5)cc3[C@@H]2C[C@@H]1N(C)C(=O)c1ccco1	none (no result: DAX1 inh-2)
O=C(Nc1ccccc1)Nc1ccc2c(c1)CCC2	hgDAF12 agonist 16.3, DAX1 inh-1 10.2 | DAX1 conf 7.5 | SF1 mutant ctr 5.0 | hgDAF12 conf 15.2 | LXRb DAF12 ctr inactive
CC(C)CCN1CCC(CN2C(=O)C(=O)NC[C@@H]2CC(C)C)CC1	none (no result: DAX1 inh-2)
Cc1cc(C)n(-c2ccc(C(=O)Nc3cccnc3Cl)cc2)n1	none
CC(C)NC(=O)NC(=O)COc1ccc(Br)cc1Br	hgDAF12 agonist 12, DAX1 inh-1 6.3, hcDAF12 agonist 7.5 | DAX1 conf 17 | SF1 mutant ctr 6.7 | LXR ag inactive | hcDAF12 conf 6.0
CCCOC(=O)Nc1ccc(N2CCCCC2)cc1	hgDAF12 agonist 15, DAX1 inh-1 5.3 | DAX1 conf 16 | SF1 mutant ctr 5.8 | hgDAF12 conf 14 | LXRb DAF12 ctr inactive
CCOc1ccc2nc(NC(=O)Nc3cccs3)sc2c1	hgDAF12 agonist 27, DAX1 inh-1 9.2, hcDAF12 agonist 7.9 | DAX1 conf 19 | SF1 mutant ctr 13 | LXR ag inactive | hcDAF12 conf inactive | hgDAF12 conf 27 | LXRb DAF12 ctr inactive
Cc1ccc(CN2CCCCC(NC(=O)Nc3ccccc3F)C2=O)cc1 (stereo unspecified)	none (no result: DAX1 inh-2)
NC(=O)NN=C1CCC(O)CC1CC(=O)O (stereo unspecified)	none (no result: DAX1 inh-2)
COC(=O)[C@]12C[C@H](CC(=O)N3CCCC3)C(=O)N(Cc3ccc(Cl)cc3Cl)C1=C[C@H](C(C)(C)C)O[C@@H]2C	none (no result: DAX1 inh-2)
O=C1Nc2ccccc2N(C(=O)c2c(F)cccc2F)C1c1nc2ccccc2[nH]1 (stereo unspecified)	hgDAF12 agonist 23, DAX1 inh-1 14 (no result: DAX1 inh-2) | DAX1 conf 4.2 | SF1 mutant ctr 3.1 | hgDAF12 conf 11 | LXRb DAF12 ctr inactive
Cc1ccc(-c2cc(NC(=O)CCl)n(-c3ccccc3)n2)cc1	none
CC(/C=N/NC(=O)c1ccco1)=C\c1ccccc1	hgDAF12 agonist 17.7, DAX1 inh-1 6.0 | DAX1 conf 17.9 | SF1 mutant ctr 9.0 | hgDAF12 conf 14.1 | LXRb DAF12 ctr inactive
CN(CC(=O)Nc1ccccc1Br)C(=O)c1cc2c(s1)CCCCC2	hgDAF12 agonist 14, DAX1 inh-1 6.4, DAX1 inh-2 4.2 | DAX1 conf 7.5 | SF1 mutant ctr 4.9 | hgDAF12 conf 11 | LXRb DAF12 ctr inactive
COc1cccc(/C=C/C(=O)Nc2ccc3c(c2)OCCO3)c1OC	hgDAF12 agonist 18.5, DAX1 inh-1 10.1, hcDAF12 agonist 7.7 | DAX1 conf 10.7 | SF1 mutant ctr 5.3 | LXR ag inactive | hcDAF12 conf 5.9 | hgDAF12 conf 16.6 | LXRb DAF12 ctr inactive
O=C(Nc1ccc2c(c1)CCC2)c1ccccc1	hgDAF12 agonist 17, DAX1 inh-1 5.6, hcDAF12 agonist 6.0 | DAX1 conf 15 | SF1 mutant ctr 6.5 | hgDAF12 conf 19 | LXRb DAF12 ctr inactive
CCCc1ccc(OC(=O)c2ccc(O)cc2Cl)cc1	hgDAF12 agonist 16, DAX1 inh-1 5.3, hcDAF12 agonist 8.4 | DAX1 conf 14 | SF1 mutant ctr 6.0 | LXR ag inactive | hcDAF12 conf 8.1 | hgDAF12 conf inactive | LXRb DAF12 ctr inactive
C/C(=N\NC(=O)c1sccc1C)c1ccncc1	hgDAF12 agonist 19.9, DAX1 inh-1 18.0, ssDAF12 agonist 1.1, hcDAF12 agonist 9.1 | DAX1 conf 4.9 | SF1 mutant ctr 2.9 | LXR ag inactive | hcDAF12 conf inactive | hgDAF12 conf 13.6 | LXRb DAF12 ctr inactive
COc1ccc(C(=O)CSc2nnc(-c3cccc(Cl)c3)n2Cc2ccco2)cc1	none (no result: DAX1 inh-2)
COc1ccc(CNc2nc3ccccc3n2C)c(OC)c1	hgDAF12 agonist 13, DAX1 inh-1 6.4 | DAX1 conf 12 | SF1 mutant ctr 7.4 | hgDAF12 conf 15 | LXRb DAF12 ctr inactive
Nc1c(C(=O)N2CCCC2)sc2nc3c(cc12)CCCCCC3	none
CCc1ccc(NC(=O)c2noc3c2CCCCC3)cc1	hgDAF12 agonist 15, DAX1 inh-1 5.7, ssDAF12 agonist 1.2, DAX1 inh-2 4.8 | DAX1 conf 16 | SF1 mutant ctr 9.0 | hgDAF12 conf 20 | LXRb DAF12 ctr inactive
Nc1ccccc1C(=O)NNC1=C(C(=O)C(F)(F)F)CCC1	hgDAF12 agonist 17.4, DAX1 inh-1 7.2, DAX1 inh-2 15.1, hcDAF12 agonist 9.2 | DAX1 conf 13.1 | SF1 mutant ctr 6.5 | LXR ag inactive | hcDAF12 conf inactive | hgDAF12 conf 18.0 | LXRb DAF12 ctr inactive
CCOC(=O)[C@]12CCCC=C1N(Cc1ccc(OC)cc1)C(=O)[C@@H]2CC(=O)NCc1cccc(C(F)(F)F)c1	none (no result: DAX1 inh-2)
C=C(C)Cn1c(SCC(=O)NN=Cc2c(O)ccc3ccccc23)nnc1-c1ccc(Br)cc1	none (no result: DAX1 inh-2)
Cc1ccc2c(c1)NC(=O)CC(c1ccccc1)=N2	none
CC(=O)N/N=C(/C)c1ccc(NC(=O)c2csc(C)c2C)cc1	hgDAF12 agonist 17, DAX1 inh-1 13, hcDAF12 agonist 5.8 | DAX1 conf 9.4 | SF1 mutant ctr 4.7 | hgDAF12 conf 16 | LXRb DAF12 ctr inactive
CN1CCN(NC(=O)c2cc(-c3cccc(Cl)c3)nc3ccccc23)CC1	none
Cc1c(C(=O)NC2CCOC2)oc2c(F)cccc12 (stereo unspecified)	hgDAF12 agonist 14, DAX1 inh-1 5.7 | DAX1 conf 6.4 | SF1 mutant ctr 3.3 | hgDAF12 conf 13 | LXRb DAF12 ctr inactive
c1ccc2sc(Nc3nc4cc5c(cc4s3)OCO5)nc2c1	hgDAF12 agonist 17.9, DAX1 inh-1 5.4, ssDAF12 agonist 2.3, hcDAF12 agonist 7.4 | DAX1 conf 12.1 | SF1 mutant ctr 7.8 | LXR ag inactive | hcDAF12 conf 8.2 | hgDAF12 conf 17.3 | LXRb DAF12 ctr inactive
